According to the supplement of paper PMC4466140:

B1: unnamed (peptide)
chain: APPPPPRRATPEKKP

Each binder was assayed against AgAbp1 (assay: SPOT peptide array binding signal intensity (averaged, normalized) (arbitrary units (background-subtracted, floor 0; scale differs between SH3 domains)); higher = stronger binding of the SH3 domain to the peptide).
How it was run: (§1)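 GST-SH3 fusions from four yeast species, purified on glutathione Sepharose, were incubated at 10 μg/ml overnight at 4°C on membranes of synthetic 15-mer peptides in which cysteines were replaced with serines. Binding signal is the normalized, background-subtracted spot intensity averaged over replicates, in domain-specific arbitrary units.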

Binder	SPOT peptide array binding signal intensity
B1	79

What follows are binders tested against AgBbc1 in the same assay as above.
How it was run: as §1

Binder	SPOT peptide array binding signal intensity
B1	202

These binders were tested against AgBem1-D1 in the same assay as above.
How it was run: as §1

Binder	SPOT peptide array binding signal intensity
B1	24.5

What follows are binders tested against AgBzz1-D1 in the same assay as above.
How it was run: as §1

Binder	SPOT peptide array binding signal intensity
B1	84

What follows are binders tested against AgBzz1-D2 in the same assay as above.
How it was run: as §1

Binder	SPOT peptide array binding signal intensity
B1	29.5

What follows are binders tested against AgCyk3 in the same assay as above.
How it was run: as §1

Binder	SPOT peptide array binding signal intensity
B1	≤ 0

These binders were tested against AgFus1 in the same assay as above.
How it was run: as §1

Binder	SPOT peptide array binding signal intensity
B1	≤ 0

Each binder was assayed against AgHof1 in the same assay as above.
How it was run: as §1

Binder	SPOT peptide array binding signal intensity
B1	0.75

The binders below were run against AgHse1 in the same assay as above.
How it was run: as §1

Binder	SPOT peptide array binding signal intensity
B1	17

What follows are binders tested against AgLsb1 in the same assay as above.
How it was run: as §1

Binder	SPOT peptide array binding signal intensity
B1	17.5

The binders below were run against AgLsb4 in the same assay as above.
How it was run: as §1

Binder	SPOT peptide array binding signal intensity
B1	192

Each binder was assayed against AgMyo5 in the same assay as above.
How it was run: as §1

Binder	SPOT peptide array binding signal intensity
B1	4

These binders were tested against AgNbp2 in the same assay as above.
How it was run: as §1

Binder	SPOT peptide array binding signal intensity
B1	≤ 0

These binders were tested against AgRvs167 in the same assay as above.
How it was run: as §1

Binder	SPOT peptide array binding signal intensity
B1	209

What follows are binders tested against AgSho1 in the same assay as above.
How it was run: as §1

Binder	SPOT peptide array binding signal intensity
B1	1.5

What follows are binders tested against AgSla1-D1-D2 in the same assay as above.
How it was run: as §1

Binder	SPOT peptide array binding signal intensity
B1	≤ 0

The binders below were run against AgSla1-D3 in the same assay as above.
How it was run: as §1

Binder	SPOT peptide array binding signal intensity
B1	1.5

What follows are binders tested against CaAbp1-D1 in the same assay as above.
How it was run: as §1

Binder	SPOT peptide array binding signal intensity
B1	62

What follows are binders tested against CaAbp1-D2 in the same assay as above.
How it was run: as §1

Binder	SPOT peptide array binding signal intensity
B1	58

Each binder was assayed against CaBbc1 in the same assay as above.
How it was run: as §1

Binder	SPOT peptide array binding signal intensity
B1	368

What follows are binders tested against CaBem1-D1 in the same assay as above.
How it was run: as §1

Binder	SPOT peptide array binding signal intensity
B1	1

The binders below were run against CaBzz1-D1 in the same assay as above.
How it was run: as §1

Binder	SPOT peptide array binding signal intensity
B1	1050

What follows are binders tested against CaBzz1-D2 in the same assay as above.
How it was run: as §1

Binder	SPOT peptide array binding signal intensity
B1	156

These binders were tested against CaCyk3 in the same assay as above.
How it was run: as §1

Binder	SPOT peptide array binding signal intensity
B1	18.5

What follows are binders tested against CaFus1 in the same assay as above.
How it was run: as §1

Binder	SPOT peptide array binding signal intensity
B1	52.5

These binders were tested against CaHof1 in the same assay as above.
How it was run: as §1

Binder	SPOT peptide array binding signal intensity
B1	73

Each binder was assayed against CaHse1 in the same assay as above.
How it was run: as §1

Binder	SPOT peptide array binding signal intensity
B1	3

These binders were tested against CaLsb1 in the same assay as above.
How it was run: as §1

Binder	SPOT peptide array binding signal intensity
B1	≤ 0

Each binder was assayed against CaLsb4 in the same assay as above.
How it was run: as §1

Binder	SPOT peptide array binding signal intensity
B1	1860

These binders were tested against CaMyo5 in the same assay as above.
How it was run: as §1

Binder	SPOT peptide array binding signal intensity
B1	2.5

What follows are binders tested against CaNbp2 in the same assay as above.
How it was run: as §1

Binder	SPOT peptide array binding signal intensity
B1	53

The binders below were run against CaRvs167 in the same assay as above.
How it was run: as §1

Binder	SPOT peptide array binding signal intensity
B1	94.7

Each binder was assayed against CaRvs167-3 in the same assay as above.
How it was run: as §1

Binder	SPOT peptide array binding signal intensity
B1	1

What follows are binders tested against CaSho1 in the same assay as above.
How it was run: as §1

Binder	SPOT peptide array binding signal intensity
B1	≤ 0

Each binder was assayed against CaSla1-D1-D2 in the same assay as above.
How it was run: as §1

Binder	SPOT peptide array binding signal intensity
B1	1170

Each binder was assayed against CaSla1-D3 in the same assay as above.
How it was run: as §1

Binder	SPOT peptide array binding signal intensity
B1	3

What follows are binders tested against ScAbp1 in the same assay as above.
How it was run: as §1

Binder	SPOT peptide array binding signal intensity
B1	69

These binders were tested against ScBbc1 in the same assay as above.
How it was run: as §1

Binder	SPOT peptide array binding signal intensity
B1	54.8

These binders were tested against ScBem1-D1 in the same assay as above.
How it was run: as §1

Binder	SPOT peptide array binding signal intensity
B1	≤ 0

Each binder was assayed against ScBzz1-D1 in the same assay as above.
How it was run: as §1

Binder	SPOT peptide array binding signal intensity
B1	14

These binders were tested against ScBzz1-D2 in the same assay as above.
How it was run: as §1

Binder	SPOT peptide array binding signal intensity
B1	10

These binders were tested against ScCyk3 in the same assay as above.
How it was run: as §1

Binder	SPOT peptide array binding signal intensity
B1	≤ 0

Each binder was assayed against ScFus1 in the same assay as above.
How it was run: as §1

Binder	SPOT peptide array binding signal intensity
B1	3

The binders below were run against ScHof1 in the same assay as above.
How it was run: as §1

Binder	SPOT peptide array binding signal intensity
B1	9.75

The binders below were run against ScHse1 in the same assay as above.
How it was run: as §1

Binder	SPOT peptide array binding signal intensity
B1	30

These binders were tested against ScLsb1 in the same assay as above.
How it was run: as §1

Binder	SPOT peptide array binding signal intensity
B1	43.8

These binders were tested against ScLsb2 in the same assay as above.
How it was run: as §1

Binder	SPOT peptide array binding signal intensity
B1	9

The binders below were run against ScLsb3 in the same assay as above.
How it was run: as §1

Binder	SPOT peptide array binding signal intensity
B1	1690

What follows are binders tested against ScLsb4 in the same assay as above.
How it was run: as §1

Binder	SPOT peptide array binding signal intensity
B1	375

These binders were tested against ScMyo3 in the same assay as above.
How it was run: as §1

Binder	SPOT peptide array binding signal intensity
B1	111

The binders below were run against ScMyo5 in the same assay as above.
How it was run: as §1

Binder	SPOT peptide array binding signal intensity
B1	29.5

These binders were tested against ScNbp2 in the same assay as above.
How it was run: as §1

Binder	SPOT peptide array binding signal intensity
B1	≤ 0

The binders below were run against ScPex13 in the same assay as above.
How it was run: as §1

Binder	SPOT peptide array binding signal intensity
B1	89.2

These binders were tested against ScRvs167 in the same assay as above.
How it was run: as §1

Binder	SPOT peptide array binding signal intensity
B1	963

The binders below were run against ScSho1 in the same assay as above.
How it was run: as §1

Binder	SPOT peptide array binding signal intensity
B1	56

The binders below were run against ScSla1-D1-D2 in the same assay as above.
How it was run: as §1

Binder	SPOT peptide array binding signal intensity
B1	459

The binders below were run against ScSla1-D3 in the same assay as above.
How it was run: as §1

Binder	SPOT peptide array binding signal intensity
B1	3.25

What follows are binders tested against SpAbp1-D1 in the same assay as above.
How it was run: as §1

Binder	SPOT peptide array binding signal intensity
B1	165

What follows are binders tested against SpBbc1 in the same assay as above.
How it was run: as §1

Binder	SPOT peptide array binding signal intensity
B1	2.5

The binders below were run against SpBzz1-D1 in the same assay as above.
How it was run: as §1

Binder	SPOT peptide array binding signal intensity
B1	814

The binders below were run against SpBzz1-D2 in the same assay as above.
How it was run: as §1

Binder	SPOT peptide array binding signal intensity
B1	1.25

What follows are binders tested against SpCyk3 in the same assay as above.
How it was run: as §1

Binder	SPOT peptide array binding signal intensity
B1	3

These binders were tested against SpHof1 in the same assay as above.
How it was run: as §1

Binder	SPOT peptide array binding signal intensity
B1	15.8

The binders below were run against SpHof1-2 in the same assay as above.
How it was run: as §1

Binder	SPOT peptide array binding signal intensity
B1	17

The binders below were run against SpHof1-3 in the same assay as above.
How it was run: as §1

Binder	SPOT peptide array binding signal intensity
B1	270

What follows are binders tested against SpHse1 in the same assay as above.
How it was run: as §1

Binder	SPOT peptide array binding signal intensity
B1	42.5

The binders below were run against SpLsb1 in the same assay as above.
How it was run: as §1

Binder	SPOT peptide array binding signal intensity
B1	10.2

Each binder was assayed against SpLsb4 in the same assay as above.
How it was run: as §1

Binder	SPOT peptide array binding signal intensity
B1	1240

Each binder was assayed against SpMyo1 in the same assay as above.
How it was run: as §1

Binder	SPOT peptide array binding signal intensity
B1	998

These binders were tested against SpNbp2 in the same assay as above.
How it was run: as §1

Binder	SPOT peptide array binding signal intensity
B1	≤ 0

These binders were tested against SpPex13 in the same assay as above.
How it was run: as §1

Binder	SPOT peptide array binding signal intensity
B1	1

The binders below were run against SpRvs167 in the same assay as above.
How it was run: as §1

Binder	SPOT peptide array binding signal intensity
B1	999

These binders were tested against SpSla1-D1-D2 in the same assay as above.
How it was run: as §1

Binder	SPOT peptide array binding signal intensity
B1	112

The binders below were run against SpSla1-D3 in the same assay as above.
How it was run: as §1

Binder	SPOT peptide array binding signal intensity
B1	3
